SW480 rerep = inducers of DNA re-replication in SW480 colon cancer cells; hit rate 1.8% among 340,000; AID 624297; SW480 DNA re-replication, Hoechst DNA content imaging, 48 h; Potency, µM (titrated, usually from 46.1 µM), inactives show at the highest dose re-replication activation, hits mostly activators; further: % of control where 0% means no effect; nearly all actives have a fitted effect of over 55% in size
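Cells (250 per well) received 23 nL compound or DMSO by pin tool and were kept 48 hr at 37 C, 5% CO2. Nuclei were then stained with Hoechst for 40 min and scanned for DNA content.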
KB-3-1 tox = KB-3-1 parental cell cytotoxicity | hit rate 1.4% among 400,000 | Potency, µM (titrated, usually from 46.1 µM), hits mostly cytotoxic | KB-3-1 viability, CellTiter-Glo ATP luminescence, 72 h; further: on the % scale 0 is the no-effect control and ±100 the full control effect; nearly all actives have a fitted effect of over 60% in size
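Viability of parental KB-3-1 cells, measured by CellTiter-Glo luminescence, followed a 72 h incubation at 37 °C with pinned compounds in phenol-red-free DMEM containing 10% FBS.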
KB-V1 cytotox = KB-V1 MDR subline cytotoxicity; hit rate 3.4% among 400,000; KB-V1 MDR cells viability, CellTiter-Glo, 72 h; Potency, µM (doses to about 46.1 µM), most hits filed as cytotoxic; further: on the % scale 0 is the no-effect control and ±100 the full control effect; nearly all actives have a fitted effect of over 60% in size
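Potencies derive from concentration-effect curves fitted to normalized luminescence (CellTiter-Glo) of KB-V1 cells treated for 72 h at 37 degrees C in phenol-red-free DMEM containing 10% FBS.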
MCF10A rereplic = induces DNA re-replication in MCF 10a normal breast cells; MCF 10A DNA re-replication, Hoechst nuclear intensity, 48 h; Potency, µM (highest dose often 46.1 µM), inactives show at the top dose activity, positive = re-replication, most hits filed as activators; hit rate 2.9% among 350,000; further: % of control where 0% means no effect; nearly all actives have a fitted effect of over 50% in size
HT1080NT lethal = kills 2HG-producing HT-1080-NT fibrosarcoma cells | HT-1080-NT fibrosarcoma viability, CellTiter-Glo ATP luminescence, 48 h | Potency, µM (series often up to 46.1 µM), inactives show at the top dose activity, negative = less viability, usual class: cytotoxic | hit rate 1.6% among 360,000;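 further: NT is the 2HG producing partner of a matched IDH1 knockdown line; 0% = DMSO-treated cells and -100% = media-only wells without cells; nearly all actives have a fitted effect of over 55% in size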
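Luminescent CellTiter-Glo readout after 48 hours of compound exposure at 37 degrees C defined viability of HT-1080-NT cells. Activity was normalized to DMSO wells and cell-free media wells; concentration-response curves were fitted and assigned curve classes.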
HT1080 IDH1KD tx = toxicity to HT-1080 IDH1 knockdown cells (counter line); HT-1080 IDH1 knockdown viability, ATP luminescence, 48 h; Potency, µM (series often up to 46.1 µM), without a hit: top-dose activity, negative = toxicity, usual class: cytotoxic; hit rate 2% among 360,000; AID 686971;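 further: 0% = DMSO wells and -100% = cell-free medium wells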
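In this qHTS, HT-1080 cells depleted of IDH1 are exposed for 48 h at 37 °C to compound titrations. Toxicity is scored from CellTiter-Glo luminescence, with DMSO as full viability and medium alone as none.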
An asterisk follows results filed as active; i = inactive; u = inconclusive; x = no result given; [ ] = dose if it differs, or a comment. Sampled rows, rich in hits. Any-hit rate of the full collection: about 7.9%. The call rests on the fitted dose curve; in most records, active means well fitted curve in the direction sought with a large enough effect; inconclusive means small, poorly fitted or top-dose-only effect, or another doubt; inactive means no such curve, though single readings can be large; an effect the other way counts as inactive or inconclusive. Potency means the concentration at half of the fitted maximal effect.

SMILES | SW480 rerep | KB-3-1 tox | KB-V1 cytotox | MCF10A rereplic | HT1080NT lethal | HT1080 IDH1KD tx
O=C(O)CCC(=O)N1CCN(c2nc(-c3ccccc3)c3ccccc3n2)CC1 | -5% | i | i | 21µM* | -2% | 7%
CC1(c2ccc3ccccc3c2)NC(=O)N(CC(=O)NCC(C)(C)N2CCOCC2)C1=O (stereo not given) | u | i | i | -1% | 7% | 4%
N=c1c(C(=O)NCC2CCCO2)cc2c(=O)n3ccccc3nc2n1Cc1cccnc1 (stereo not given) | 10µM* | i | i | 13µM* | 3% | 2%
COC(=O)CC1(C(=O)OC)Oc2ccc(Br)cc2C(=O)N1c1cc(Cl)c(Cl)cc1Cl (stereo not given) | u | u | 10µM* | -8% | u | -28%
CCCNS(=O)(=O)c1ccc(CCC(=O)Nc2ccc3c(c2)OCCO3)cc1 | 1% | i | i | -23% | 4% | 4%
CC(=O)Nc1cccc(C(=O)/C=C/c2ccc(Br)cc2)c1 | 21µM* | i | u | 5.8µM* | u | -1%
COc1cccc(OC)c1C(=O)Oc1ccc2c(c1)O/C(=C\c1ccncc1)C2=O | u | u | u | u | 18µM* | u
Cc1ccc(OCCOC(=O)Nc2ccccc2)cc1 | -2% | i | u | 3% | -7% | 0%
CCc1nc2ccc(C(=O)Nc3ccc(OC)c(OC)c3)cn2c1N(CC)Cc1cccc(Br)c1 | x | u | u | x | u | 16µM*
O=C(NCC(c1ccco1)N1CCCC1)c1cccc(S(=O)(=O)Nc2ccc(Br)cc2)c1 (stereo not given) | 9% | x | x | u | -3% | 0%
CCCCC(=O)Oc1ccccc1C1SCc2cc(C)c(C)cc2CS1 | -5%[9.22 µM] | i | i | 2% | -1% | -4%
CC(=NNC(=S)N1CCCCC1)c1ccccn1 | x | u | u | x | -20% | u
CSc1nccc(-c2nn(-c3ccc(C)cc3)ccc2=O)n1 | 13µM* | 5.2µM* | 2.9µM* | 8.2µM* | u | 8.2µM*
NC(=O)c1nsc(C(=O)N(CC(=O)NC2CCCCC2)Cc2ccc(F)cc2)c1N | 5% | i | i | -14% | -15% | -9%
CCCn1c(=N)c(C(=O)NCc2cccnc2)cc2c(=O)n3cccc(C)c3nc21 | x | i | u | x | x | x
Cc1ccc(CCNS(=O)(=O)c2c(C)nc3sc(C)c(C)n3c2=O)cc1 | x | i | i | x | x | x
CCN(CC)S(=O)(=O)c1cccc2cccnc12 | -23% | i | i | -2% | -2% | 1%
CCOc1ccccc1C1CC(=O)Nc2cc3c(cc21)OCCO3 (stereo not given) | 2.9µM* | 0.46µM* | u | 7.3µM* | u | 4.1µM*
COc1cccc(CN(C)C(=O)c2cccc(S(=O)(=O)N3CCN(c4ccccc4)CC3)c2)c1 | x | i | u | x | -14% | -21%
O=C(NNC1=Nc2cccc3cccc1c23)c1ccc(Br)cc1 | 18µM* | u | i | 15µM* | 0% | -29%
COc1ccc(/C(C)=N/Nc2nc3ccccc3nc2C)cc1OC | -13% | i | i | -3% | -19% | u
O=C1NC[C@H](Cc2ccc(O)cc2)N(C[C@@H]2CCCN2C[C@H](Cc2ccccc2)N2C[C@H](Cc3ccc(O)cc3)N(CC3CCCCCC3)C(=O)C2=O)C1=O | x | i | i | x | -29% | -18%
Cc1cccc(C)c1OCc1cc(C(=O)N(Cc2nccn2C)C(C)C)no1 | u | i | u | 2% | 2% | -7%
COc1ccc(CCNC(=O)C2CCCN(S(=O)(=O)N3CC(C)CC(C)C3)C2)cc1OC (stereo not given) | -18% | i | u | 8% | 9% | 16%
O=C(Nc1ccc(Cl)c(C(F)(F)F)c1)c1nc2ccccc2nc1N1CCCCC1 | x | i | u | x | x | x
SMILES | SW480 rerep | KB-3-1 tox | KB-V1 cytotox | MCF10A rereplic | HT1080NT lethal | HT1080 IDH1KD tx
COc1ccc(-n2c(C)cc(C(=O)CN3CCC(C)CC3)c2C)cc1 | -45% | i | i | 0.58µM* | -12% | -4%
NC(=O)c1sc2nc(N3CCOCC3)c3c(c2c1N)CCCC3 | -3% | i | u | u | 0% | -8%
CC(C)C[C@H](NC(=O)c1nc[nH]c1C(=O)N1CCN(C(=O)OC(C)(C)C)CC1)C(=O)OC(C)(C)C | 16µM* | 5.8µM* | i | u | -33% | -10%
CCCCCCCCCCN(CCCCCCCCCC)c1ccccc1 | x | i | i | x | x | x
COc1ccccc1NC(=S)N(Cc1ccco1)Cc1cc2ccc(C)c(C)c2[nH]c1=O | u | 0.92µM* | 1.8µM* | u | u | u
CCc1c(C(=O)NCc2ccccc2Cl)[nH]c(C)c1C(C)=O | -1% | i | 7.3µM* | u | -16% | -6%
Cc1ccc2c(C)nc(Nc3nc(CSc4nc5ccccc5[nH]4)cc(=O)[nH]3)nc2c1 | 15% | i | u | -1% | 18µM* | 11µM*
COc1cc(OC)cc(C(=O)Nc2nnc(Cc3ccc(OC)c(OC)c3)s2)c1 | -1% | i | i | 4% | -12% | 0%
CC1CCc2c(sc(NC(=O)Cn3nc(C(=O)O)c4ccccc4c3=O)c2C#N)C1 (stereo not given) | -5% | i | i | u | 8% | 8%
COc1cccc(/C=N/NC(=O)c2[nH]nc3c2CCc2ccccc2-3)c1 | u | 10µM* | u | u | 3.7µM* | 2.1µM*
CCC1NC(=O)c2cccnc2-n2c1nc1ccc(F)cc1c2=O (stereo not given) | x | i | i | x | 4% | 10%
Cc1[nH]c2ccccc2c1C(C#N)(C#N)C1C(=O)c2ccccc2C1=O | 153% | i | i | u | 18µM* | 26µM*
O=C1OC(/C(=C\Nc2ccc(F)cc2F)[N+](=O)[O-])c2ccccc21 (stereo not given) | 10% | i | i | 16% | u | 18µM*
O=C1COc2ccccc2N1Cc1c(F)cccc1Cl | 50% | i | i | 23µM* | -2% | 8%
O=C(CN1c2ccccc2Sc2ccccc21)NNC(=S)Nc1ccc(Cl)cc1Cl | 0% | 21µM* | 13µM* | u | u | u
COc1ccc(CCNC(=O)c2cnc3ccccc3n2)cc1 | -6% | i | i | -3% | -7% | -10%
CSc1nnc2c3ccccc3n(CCc3ccccc3)c2n1 | u | 9.2µM* | i | u | -16% | u
COC(=O)c1cc2c(ccn2-c2ccc(F)cc2)n1Cc1ccc(OC(C)=O)cc1 | -1% | i | u | u | 0% | -17%
CCNC(=O)C1(C)CCN(Cc2ccc(-c3ccccc3)cc2)C1 (stereo not given) | x | i | i | x | -25% | -19%
Cc1cc(C)c(C#N)c(SCc2nc3ccccc3[nH]2)n1 | 18µM* | i | i | 13µM* | -16% | -19%

Screens from PubChem.
